Shown are actives, neighbours in structure and some others; about 2% of the full set was active somewhere.
PKM2 activator: increases activity of human pyruvate kinase M2 | purified PKM2, Kinase-Glo ATP luminescence, activation; response scale: 0% is enzyme alone, no compound | Potency, µM (series often up to 57.5 µM), hits mostly activators | 260,000 compounds, 0.34% hits | AID 1631; further: nearly all actives have a fitted effect of over 55% in size
Target sequence (P14618 whole entry, looked up): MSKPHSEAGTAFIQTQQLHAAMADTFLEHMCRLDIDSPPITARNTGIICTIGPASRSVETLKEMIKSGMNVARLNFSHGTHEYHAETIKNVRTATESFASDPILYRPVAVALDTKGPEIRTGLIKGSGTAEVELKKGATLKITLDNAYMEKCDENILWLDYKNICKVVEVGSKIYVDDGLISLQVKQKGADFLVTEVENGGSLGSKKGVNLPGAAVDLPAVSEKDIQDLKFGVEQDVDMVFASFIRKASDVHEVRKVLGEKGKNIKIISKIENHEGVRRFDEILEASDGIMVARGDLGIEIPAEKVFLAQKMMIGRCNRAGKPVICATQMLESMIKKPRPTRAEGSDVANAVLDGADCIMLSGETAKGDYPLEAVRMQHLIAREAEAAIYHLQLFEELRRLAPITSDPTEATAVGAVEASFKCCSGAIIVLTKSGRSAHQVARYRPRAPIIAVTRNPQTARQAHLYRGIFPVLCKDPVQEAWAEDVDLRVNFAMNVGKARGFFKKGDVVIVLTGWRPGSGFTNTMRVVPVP
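ATP formation by purified human PK-M2, quantified via coupled luciferase luminescence after 1 h at room temperature with 0.1 mM ADP and 0.5 mM PEP final.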
ClpP mod: qHTS Assay for Activators of ClpP. ATP-dependent Clp protease proteolytic subunit (Bacillus subtilis (strain 168)), P80244. purified B. subtilis ClpP, FRET peptide cleavage, 20 min. Potency, µM (doses to about 57.5 µM). 340,000 compounds, 1.9% hits; active means well fitted falling curve with a large enough effect; inconclusive means small, poorly fitted or top-dose-only effect; inactive means no such curve, though single readings can be large or run the other way; further: the source files actives as falling curves though it sought activators and does not explain the sign; nearly all actives have a fitted effect of over 65% in size
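ClpP 10 microg/mL final, pH 8 Tris/KCl buffer with BSA, glycerol, Tween-20; compound pinned in; FRET-FV substrate; RT 20 min; Ex320/Em430; ΔFRET vs ADEP 5.8 microM, DMSO, no enzyme.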
IL2 activator: activates IL-2 in a cell-based reporter assay; AID 652025; IL-2 activation reporter assay, cell-based qHTS; stimulated with anti-CD3/CD4/CD28 beads; in transgenic mouse T cells; activation, % (series mostly up to about 46 µM); 360,000 compounds, 0.065% hits; in the data active means activation above about 50%; inconclusive means mostly about 30% to 49%
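First, unstimulated transgenic mouse T cells were exposed to compound for 60 min. Next, anti-CD3/anti-CD4-coated beads with anti-CD28 were added. Finally, after 18 h at 37 degrees C, EGFP and DsRed were imaged.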
NPSR antag: neuropeptide S receptor (human) antagonism, cAMP | Q6W5P4 | CHO-NPSR cells, cAMP TR-FRET, antagonist mode | Potency, µM (titrated, usually from 38.3 µM), hits mostly inhibitors | 220,000 compounds, 1% hits | AID 1461; further: nearly all actives have a fitted effect of over 50% in size
ClpP validation: Bacillus subtilis ClpP inhibition, validated hit. Potency, µM (top dose mostly 57.5 µM), hits mostly inhibitors. purified B. subtilis ClpP, FRET-FV substrate cleavage, 20 min. AID 743245. shares compounds with ClpP mod. 470 compounds, 40% hits; further: nearly all actives have a fitted effect of over 70% in size
Each line names hits and unclear results; the compound was inactive in the other large screens (follow-up assays come after a bar, where shown). Unless noted, the call rests on the fitted dose curve; in most records, active means well fitted curve in the direction sought with a large enough effect; inconclusive means small, poorly fitted or top-dose-only effect, or another doubt; inactive means no such curve, though single readings can be large; an effect the other way counts as inactive or inconclusive.

Nc1nc(C(=O)N2CCOCC2)nn1C(=O)c1ccc(Cl)cc1	none
O=C(Nc1ccc(F)cc1)N1CCN2C(=O)c3ccccc3C12c1ccccc1 (stereo not drawn)	ClpP mod 3.98µM | ClpP validation inactive
Cc1cccc(C(=O)N/N=C/c2ccoc2)c1	none (no result: NPSR antag)
C=CCn1c(SCC(=O)NNC(=O)Nc2ccc(C)cc2)nnc1-c1ccccc1	none
CCC(=O)Nc1c(C#N)c2nc3ccccc3nc2n1C1CCCCC1	none
COCCn1cc(C(=O)N2CCCC(C)C2)c2c3ccccc3n(C)c2c1=O (stereo not drawn)	ClpP mod 3.16µM | ClpP validation 15.3µM
c1ccc(CCc2nn3c(Cn4cnc5ccccc54)nnc3s2)cc1	PKM2 activator inconclusive
CCNc1nc2c(cnn2C)c(=O)[nH]1	none (no result: PKM2 activator, NPSR antag)
CCC(=O)Nc1nonc1-c1nc2ccccc2n1Cc1ccccc1	ClpP mod inconclusive
CCOC(=O)C1CCCCN1C(=O)c1oc2c(Cl)cc(C)cc2c1C (stereo not drawn)	none (no result: NPSR antag) | ClpP validation inactive
Cc1cc(N2CCN(C)CC2)n2cc(-c3ccc(F)cc3)nc2n1	ClpP mod 7.08µM | ClpP validation 27.3µM
Cc1sc2ncnc(N=Nc3c(O)[nH]c4ccccc34)c2c1C	none
O=C(Nc1cccc(Br)c1)c1cc(S(=O)(=O)N2CCCCC2)c[nH]1	none (no result: PKM2 activator, IL2 activator, NPSR antag) | ClpP validation inactive
CCOc1ccc(NC(=O)C(=O)NCCN2CCN(S(=O)(=O)c3ccccc3)CC2)cc1	none (no result: NPSR antag)
CCc1ccc(-n2nc3ccc(NC(=O)c4ccc5c(c4)OCO5)cc3n2)cc1	ClpP mod 3.16µM | ClpP validation inactive
Cc1cc(C)cc(N(CC(=O)Nc2ccc(-c3nc4ccc(C)cc4s3)cc2)S(C)(=O)=O)c1	ClpP mod 10µM | ClpP validation 19.3µM
COc1ccccc1NC(=O)c1sc2nc(N3CCOCC3)c3c(c2c1N)CCCC3	ClpP mod 8.91µM (no result: NPSR antag) | ClpP validation inconclusive
COc1ccc(-c2cc(C(=O)N3CCC3)c3ccccc3n2)cc1OC	ClpP mod 3.16µM (no result: PKM2 activator, NPSR antag) | ClpP validation inactive
Cc1cccc(OCC(=O)N(Cc2sccc2C)C2CCS(=O)(=O)C2)c1 (stereo not drawn)	none (no result: PKM2 activator, IL2 activator, NPSR antag)
O=C(C1=C[C@H](c2ccc3c(c2)OCO3)C[C@H](OCCCCO)O1)N1CCOCC1	none
Cc1cccc(N2CCN(C(=O)c3cn(C4CCCCC4)c(=O)c4c3c3ccccc3n4C)CC2)c1C	ClpP mod 8.91µM (no result: PKM2 activator, IL2 activator, NPSR antag) | ClpP validation inactive
CCSc1cnn(-c2ccccc2)c(=O)c1Cl	none (no result: PKM2 activator, NPSR antag)
COc1cccc(NC(=O)c2cc([N+](=O)[O-])ccc2NCc2cccnc2)c1	NPSR antag inconclusive | ClpP validation inactive
CCc1nc(Nc2ccncc2)c2oc3ccccc3c2n1	ClpP mod 8.91µM | ClpP validation inconclusive
O=C(CSCc1ccco1)NC1CCCC1	none
O=c1cc(-c2ccco2)oc2ccc(Cl)cc12	ClpP mod 2.82µM | ClpP validation inconclusive
Cc1cc(C)c2cc(CN(CCO)C(c3nnnn3Cc3ccc(F)cc3)C(C)C)c(=O)[nH]c2c1 (stereo not drawn)	none (no result: ClpP mod, IL2 activator)
Cc1cccc(C(=O)NCCCNC(=O)c2cccnc2)c1	none (no result: ClpP mod, NPSR antag)
Cc1ccc(C(=O)Nc2cccc(C(F)(F)F)c2)cc1NC(=O)c1nccnc1N	none | ClpP validation inconclusive
COc1ccc2c(c1)c1ncn(CCc3ccccc3)c(=O)c1n2C	ClpP mod 4.47µM | ClpP validation 12.2µM
CN(C(=O)COC(=O)c1ccccc1NC(=O)c1ccco1)C1CCS(=O)(=O)C1 (stereo not drawn)	none (no result: ClpP mod)
CCc1nc(Nc2cccc(O)c2)c2oc3ccccc3c2n1	none (no result: PKM2 activator, NPSR antag)
Cc1ccc(C)c(Nc2nc3c(S(=O)(=O)c4ccccc4)nnn3c3ccccc23)c1	none | ClpP validation 21.7µM
CNC(=O)c1ccsc1NC(=O)c1sc2ccccc2c1Cl	none | ClpP validation inconclusive
CCOc1ccc(-n2nc3ccc(NC(=O)c4ccc5c(c4)OCCO5)cc3n2)cc1	ClpP mod 8.91µM, NPSR antag 10µM | ClpP validation inconclusive
COc1cc(C(=O)OCC(=O)N2CCCC2)cc2c1OCCO2	none (no result: PKM2 activator, NPSR antag)
